Measured values as given in ChEMBL document CHEMBL3988442, “University of Dundee, Small-Polar-MMV Screening Library” (2021).
In all, about 48,000 compounds went through this assay and about 13,000 (27%) showed an effect of 50% or more. Some of the results follow.

What follows are molecules tested on Wolbachia pipientis (assay: Anti-Wolbachia Cell-Based Screen). Conditions: 5 µM.
Assay type: functional
Design: scale not given: in the data most compounds retested in dose-response had high values

Row | SMILES | Percent Effect [%]
1 | Cc1ccccc1-c1noc(CN2CCC(c3ccn[nH]3)CC2)n1 | -44.64
2 | COCC1CC2(CCN(C(=O)c3ccc(F)cc3C)CC2)CO1 (stereo not given) | 14.78
3 | CN1CCCC1c1cccc(Cc2ccccc2F)n1 (stereo not given) | -8.343
4 | Cc1[nH]ncc1C(C)NCc1ccc(F)cc1 (stereo not given) | -5.411
5 | CN(C)CCOCc1nnc2n1CCN(Cc1cccs1)CC2.O=C(O)C(F)(F)F.O=C(O)C(F)(F)F | 101.6
6 | COCC1CN(Cc2ccc3c(c2)OCO3)Cc2ncn(C)c21.O=C(O)C(F)(F)F.O=C(O)C(F)(F)F (stereo not given) | 103.2
7 | CCOCC1CN(C(=O)C2CCOCC2)Cc2cnn(C)c21 (stereo not given) | 76.58
8 | CN1C[C@@H](F)[C@@H](OCc2nc3ccc(C#N)cc3[nH]2)C1 | 11.19
9 | CS(=O)(=O)CCSC1CCN(c2ccccc2F)C1=O (stereo not given) | -0.4258
10 | Cc1cc(OCc2cccc(F)c2)ccc1NC(=O)C(C)NC(N)=O (stereo not given) | -0.2467
11 | CC(C)CN1C(=O)C2(CCCC2)NC1c1c[nH]nc1-c1cccnc1 (stereo not given) | -9.401
12 | Cc1ccc(NC(=O)N2CCCC2)c(OCC2CCCO2)c1 (stereo not given) | 97.39
13 | CCN(C(C)=O)c1nc(CN2CCCC2Cn2cncn2)cs1 (stereo not given) | 93.1
14 | O=C(Nc1cccc(-c2cscn2)c1)N1CCC2(CC1)CC(O)CO2 (stereo not given) | -8.053
15 | NC(=O)Cn1ccnc1C1CCCN(Cc2cccc(Cl)c2F)C1 (stereo not given) | -13.72
16 | O=C(NCc1cccc2cccnc12)N1CCC(n2cncn2)CC1 | -5.707
17 | CN(CC(O)CO)c1nc(-c2cccnc2)nc2c1CCNC2 (stereo not given) | 5.807
18 | CCC1CN(CC(=O)Nc2cc(C)nn2C)CCO1 (stereo not given) | 11.37
19 | CN(CCCc1cc(-c2ccc(F)cc2)n(C)n1)CC(N)=O | 124.4
20 | COc1ccccc1CC(=O)NS(=O)(=O)c1ccc(C#N)cc1 | 90.41
21 | Cc1ccc(CN2CC[C@H]3CO[C@H](CN(C)Cc4ccco4)[C@H]3C2)s1.O=C(O)C(F)(F)F.O=C(O)C(F)(F)F | 10.16
22 | CCN(C)C[C@@H]1CN(Cc2cnc3c(S(C)(=O)=O)cnn3c2)C[C@@H]1CO | -15.72
23 | CSC1(CNc2ccc(Br)cn2)CCOCC1 | -9.614
24 | Cc1cc(NC(=O)CCCn2ccnc2C)nc(C(C)C)n1 | -7.681
25 | CC1CCN(C(=O)C(C)N2CCc3[nH]nc(C(F)(F)F)c3C2)CC1 (stereo not given) | -0.1757
26 | CC(=O)N1CCN(CC(C)(O)c2cccc(C(F)(F)F)c2)CC1 (stereo not given) | 108.1
27 | CC(C)N(C)Cc1nnc2n1CCN(S(=O)(=O)C1CC1)CC2.O=C(O)C(F)(F)F | -7.825

Row | SMILES | Percent Effect [%]
28 | NC(=O)c1csc(C(=O)N2CCCCC2Cn2cccn2)c1 (stereo not given) | -5.921
29 | O=C(c1c2c(NCC3CC3)ncnc2n2ccccc12)N1CCCC1 | 17.48
30 | Cc1n[nH]c(C)c1CN(C)C(C(=O)O)c1c(F)cccc1OC(C)C (stereo not given) | -15.01
31 | CC(=O)N1CCC2(CC1)CN(C(=O)[C@@H]1CSCN1)c1ccc(Cl)cc12.O=C(O)C(F)(F)F | 102.4
32 | CCc1nc(NC(=O)NCCc2cscn2)nn1C | -7.78
33 | O=C(O)c1c(Cl)ncn1-c1cccc2ccccc12 | 101.1
34 | COc1coc(C(=O)Nc2nc(-c3ccncc3)cs2)cc1=O | 126.8
35 | CNC(=O)[C@@H]1C[C@@H](N)CN1c1nnc(-c2ccccc2)s1 | -7.13
36 | COc1ccccc1C(=O)Nc1c(F)c(C(=O)NC2CCCC2)nn1C | 102.6
37 | CCn1cc(C2CCN(Cc3ccnc(N(C)C)c3)CC2)cn1 | -12.62
38 | CCN(CC)c1ccc(CNC(=O)c2cnccn2)cn1 | 2.528
39 | CNC(=O)N1CCOCC1c1c(C)nn(C)c1C (stereo not given) | -10.34
40 | O=C(c1cnccn1)N1CCN(Cc2ccncc2)c2ncccc2C1 | -4.343
41 | CCOC(=O)N1CCCn2nc(C(=O)NCCN(C)C)cc2C1 | -7.985
42 | CC(=O)NCC(=O)N1CCCC1c1ccc(CN2CCOCC2)cn1 (stereo not given) | 87.68
43 | CN1C[C@@H](n2cnc(-c3ccccc3)c2-c2nccn2C)C[C@H]1C(=O)O | -7.865
44 | O=C(CN1CCCCC1Cn1cccn1)NC1CCN(C2CC2)CC1 (stereo not given) | -1.641
45 | Cc1csc(CNc2cnn(CC(F)(F)F)c2)n1 | 0.5328
46 | CCc1nnc(NC(=O)N(CCOC)Cc2ccc(C)o2)s1 | -17.47
47 | COc1ccc(-c2cc(CC3(NCc4ccc(C)o4)COC3)no2)cc1 | 0
48 | CC(=O)N1CCC2(CC1)CN(C(=O)c1cccnc1)c1ccc(F)cc12.O=C(O)C(F)(F)F | 91.49
49 | O=C1CC(c2ccncc2)C2(CCN(CCO)CC2)N1 (stereo not given) | -11.83
50 | COCCN(C)c1cnn(C)c(=O)c1Br | 101.6
51 | CC1(C)Cc2c(cnn2-c2ccccc2)C(NC2CCSCC2)C1 (stereo not given) | 2.86
52 | CCOCC(=O)N1CCc2nc(C)nc(NC(C)C)c2CC1 | 81.04
53 | O=C(NCCN1CCCCC1)c1cccc(Cl)c1Cl | -2.651
54 | COCCC1(C(=O)O)CCCN(Cc2cc3c(cc2C)OCO3)C1 (stereo not given) | 0.3642

Row | SMILES | Percent Effect [%]
55 | Cn1c(=O)c2sccc2n(CC(=O)Nc2cccc(Cl)c2)c1=O | 134.9
56 | C[C@@H]1CN(c2ccc(C#N)cn2)CC[C@@]1(O)C1CCOCC1 | 124
57 | CC(=O)N1CCCN(C(C)C(=O)Nc2ccnn2C(C)C)CC1 (stereo not given) | 14.5
58 | Cn1cc(CNC2CCOCC2)c(-c2cc3ccccc3o2)n1 | 2.257
59 | Cc1cccc(N2CC[C@@H]3[C@@H](CO[C@H]3CNS(C)(=O)=O)C2)n1 | -14.44
60 | O=C(CN1CCN(CCO)CC1)NC(C1CC1)C1CC1 | -6.092
61 | O=C(O)C(F)(F)F.O=C(O)C(F)(F)F.c1ccc(CN2CCC3(CC2)CN(c2ccccn2)CCO3)nc1 | 2.249
62 | Cc1cc(C)c(NC(=O)Nc2cnn(CC(O)CN(C)C)c2)c(C)c1 (stereo not given) | 101.9
63 | CC(NCc1ccccc1Br)c1ccc2[nH]c(=O)[nH]c2c1 (stereo not given) | -2.776
64 | CN(C)C(=O)N1CCC(C(=O)NCCNc2ncccc2C#N)CC1 | -1.068
65 | O=C(Cc1ccsc1)NCC1OCCc2cn(CC3CC3)nc21 (stereo not given) | -4.734
66 | COc1ccccc1C1(O)CCCN(C(=O)c2ccnn2C(C)C)C1 (stereo not given) | 100.6
67 | Cc1nc(C)c(S(=O)(=O)NC(=O)c2ccsc2)s1 | 101.1
68 | CCc1nnc(CN(C)Cc2cccc(C(=O)Nc3nccs3)c2)o1 | -6.732
69 | N#Cc1cccc(N2CCC3(CCC(=O)N(CC(N)=O)C3)CC2)n1 | -17.91
70 | Cc1cnc(NCc2ccncc2)nc1-c1cnn(C)c1 | 107.1
71 | Cc1ccc(CN2CCO[C@@H]3C[C@@H](C(=O)NC(C)C)C[C@H]32)o1.O=C(O)C(F)(F)F | -8.614
72 | O=C(NCCC1CN(Cc2c[nH]cn2)CCO1)c1ccccc1O (stereo not given) | -1.985
73 | CCN(C(c1cccnc1)c1ccc(F)cc1F)S(C)(=O)=O (stereo not given) | -3.142
74 | Cc1ccc(O)c(C(=O)NCCS(=O)(=O)Cc2ccccc2)c1 | 0.3485
75 | COC(=O)NCC(=O)NC(c1ccc(Cl)cc1)C(F)(F)F (stereo not given) | -6.665
76 | O=C(N[C@H]1CC[C@H](O)CC1)c1ccc2nc(-c3ccc(F)cc3)cn2c1 | -4.798
77 | O=S(=O)(CC1CC1)c1ncc(CN2CCOCC2)n1CC1CCCO1 (stereo not given) | 1.621
78 | Cc1sc2nc(C(F)(F)F)nc(N3CCN(S(C)(=O)=O)CC3)c2c1C | 0.8403
79 | COCCC(=O)N1CCCC2(CCC(=O)N(CCc3c[nH]cn3)C2)C1 (stereo not given) | 0.09306
80 | O=C1NC(c2ccccc2)=N[C@@]12CC[C@@H]1CN(Cc3ccco3)C[C@@H]12 | 9.656
81 | Cn1nccc1CNC(=O)Nc1cc(C(F)(F)F)c[nH]c1=O | -6.749

Row | SMILES | Percent Effect [%]
82 | Cc1noc([C@@]23CCO[C@@H]2CCN(Cc2scnc2C)C3)n1.O=C(O)C(F)(F)F | 105.3
83 | c1ccc(OCC2CC3(CCN(Cc4ccncc4)CC3)CO2)nc1 (stereo not given) | 4.031
84 | Cc1cnn(C2CCCN(C(=O)Cc3ccc(-n4cccn4)cc3)C2)c1 (stereo not given) | -1.818
85 | O=C(c1cscn1)N1C[C@@H]2[C@@H](C1)OCC(=O)N2CC1CCCC1 | -7.986
86 | CC(C(=O)NC(C)(C)C)N1CCC(C(=O)Nc2cnccn2)CC1 (stereo not given) | -9.659
87 | CN(C)CC(=O)N1Cc2nc(C(=O)NCc3ccccc3)oc2C1 | 4.563
88 | CN(C)S(=O)(=O)N1CCC(c2cccc(Cc3ccccc3Cl)n2)CC1 | 111.4
89 | CCn1nc(CC(C)C)cc1C(=O)NCCn1cccc1 | -13.46
90 | Cc1noc([C@@H]2CCCN2C(=O)C2CCN(CC(N)=O)CC2)n1 | 1.357
91 | CCc1nccn1-c1cncc(C2CCCN2Cc2cccnc2)n1 (stereo not given) | -2.141
92 | CC(C)Cc1cc(NC(=O)c2cc(Cl)c[nH]2)n(C)n1 | 97.83
93 | Cc1cc(N[C@@H](CO)c2ccccc2)n2nc(C)c(C)c2n1 | -10.16
94 | Cc1nc(C)c(CN2CCOC[C@H](Oc3ccccc3)C2)s1 | -8.964
95 | CN1C(=O)COc2ccc(C(=O)Cn3cnc4ccccc4c3=O)cc21 | 102.3
96 | Cn1cc(CN2CCC3(CC2)CN(c2cccnc2)C(=O)CO3)cn1 | 89.07
97 | Nc1nc2c(c(NCc3nccs3)n1)CCN(CC1CCCC1)CC2 | 99.65
98 | O=C1N(c2ccc(F)cc2)Cc2n[nH]c(=O)n21 | 2.178
99 | Cc1cc(C(=O)N2C[C@H](CO)C[C@H](CN3CCOCC3)C2)nc(C)n1 | -11.42
100 | CCNc1ncc(C(=O)NCC2OCCc3ccccc32)cn1 (stereo not given) | -9.42
101 | O=C(c1ccsc1)N1CCc2c(CN3CCCC3)n[nH]c2C1 | -0.6462
102 | COCC(=O)N1CCN(C(=O)C2(c3ccc(C)c(OC)c3)CC2)CC1 | 8.797
103 | Cl.Cl.Fc1cccc(-c2c[nH]c(C3CCCN3)n2)c1 (stereo not given) | -26.74
104 | COC(=O)Cn1c(=O)nc2n1C(=O)N(c1ccccc1)C2 | -2.891
105 | Fc1ccc(OCCCNC2=NCCCN2)cc1.I | 81.36
